Measured values from PubChem BioAssay AID1159580 (chemical genetic matrix, 2015).
The whole screen tested about 5,500 compounds, of which about 2,000 (36%) were called active. Not shown: some 18% with an inconclusive outcome. No stated cut-off is given here; in the data, active means normalized growth mostly below about 0.91 (no sharp cut-off); inconclusive means no clear call, values can overlap the other calls; inactive means mostly above about 0.92. Some of the results follow.

Assay: chemical genetic growth profiling, strain panel (AID 1159580);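 further: tested at 20 µM; growth read once vehicle control cultures reached saturation at 30 °C; 1 = growth at the plate median or of vehicle wells; lower values mean less growth of the strain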
Conditions: growth OD

Measured: normalized growth

COC1=C[C@@H]2[C@@H]3Cc4ccc(OC)c(O)c4[C@]2(CCN3C)CC1=O
inactive: S. cerevisiae deletion strains, locus YJR075W, strain HOC1, hits give low values 0.928 | S. cerevisiae deletion strains, locus YKL009W, strain mrt4, hits give low values 0.978 | S. cerevisiae deletion strains, locus YKL068W, hits give low values 0.977 | S. cerevisiae deletion strains, locus YKL085W, strain MDH1 (second series), hits give low values 0.979 | S. cerevisiae deletion strains, locus YKL085W, strain MDH1, hits give low values 0.979 | S. cerevisiae deletion strains, locus YKL160W, strain elf1, hits give low values 0.996 | S. cerevisiae deletion strains, locus YKL190W, strain CNB1, hits give low values 0.977 | S. cerevisiae deletion strains, locus YKR001C, strain vps1, hits give low values 0.992 | S. cerevisiae deletion strains, locus YKR026C, strain gcn3, hits give low values 1 | S. cerevisiae deletion strains, locus YKR091W, strain srl3, hits give low values 0.984 | S. cerevisiae deletion strains, locus YLL001W, strain dnm1, hits give low values 0.997 | S. cerevisiae deletion strains, locus YLL026W, hits give low values 0.982 | S. cerevisiae deletion strains, locus YLL041C, strain sdh2, hits give low values 1 | S. cerevisiae deletion strains, locus YLR027C, strain aat2, hits give low values 1 | S. cerevisiae deletion strains, locus YLR039C, strain RIC1, hits give low values 0.98 | S. cerevisiae deletion strains, locus YLR058C, strain SHM2, hits give low values 0.976 | S. cerevisiae deletion strains, locus YLR102C, strain apc9, hits give low values 0.971 | S. cerevisiae deletion strains, locus YLR113W, strain HOG1, hits give low values 1.01 | S. cerevisiae deletion strains, locus YLR221C, strain rsa3, hits give low values 0.993 | S. cerevisiae deletion strains, locus YLR258W, strain gsy2, hits give low values 0.987 | S. cerevisiae deletion strains, locus YLR262C, strain YPT6 (second series), hits give low values 0.999 | S. cerevisiae deletion strains, locus YLR262C, strain YPT6, hits give low values 0.926 | S. cerevisiae deletion strains, locus YLR268W, strain sec22, hits give low values 0.967 | S. cerevisiae deletion strains, locus YLR320W, strain mms22, hits give low values 1 | S. cerevisiae deletion strains, locus YLR330W, strain CHS5, hits give low values 0.999 | S. cerevisiae deletion strains, locus YLR342W, strain FKS1 (second series), hits give low values 1.03 | S. cerevisiae deletion strains, locus YLR342W, strain FKS1, hits give low values 1 | S. cerevisiae deletion strains, locus YLR357W, strain rsc2, hits give low values 0.943 | S. cerevisiae deletion strains, locus YLR370C, strain arc18, hits give low values 1 | S. cerevisiae deletion strains, locus YLR371W, strain rom2, hits give low values 0.952 | S. cerevisiae deletion strains, locus YLR384C, strain iki3, hits give low values 0.987 | S. cerevisiae deletion strains, locus YLR418C, strain cdc73, hits give low values 0.969 | S. cerevisiae deletion strains, locus YML016C, strain PPZ1, hits give low values 0.979 | S. cerevisiae deletion strains, locus YML032C, strain rad52, hits give low values 0.985 | S. cerevisiae deletion strains, locus YML120C, strain ndi1, hits give low values 1 | S. cerevisiae deletion strains, locus YML124C, strain tub3, hits give low values 0.986 | S. cerevisiae deletion strains, locus YMR058W, strain fet3, hits give low values 1.01 | S. cerevisiae deletion strains, locus YMR078C, strain ctf18, hits give low values 0.977 | S. cerevisiae deletion strains, locus YMR125W, strain sto1, hits give low values 0.975 | S. cerevisiae deletion strains, locus YMR129W, hits give low values 1 | S. cerevisiae deletion strains, locus YMR205C, strain PFK2, hits give low values 0.985 | S. cerevisiae deletion strains, locus YMR231W, strain pep5, hits give low values 0.995 | S. cerevisiae deletion strains, locus YMR263W, strain SAP30, hits give low values 0.962 | S. cerevisiae deletion strains, locus YMR307W, strain GAS1, hits give low values 1.03 | S. cerevisiae deletion strains, locus YNL067W, strain RPL9B, hits give low values 0.988 | S. cerevisiae deletion strains, locus YNL071W, strain lat1, hits give low values 0.996 | S. cerevisiae deletion strains, locus YNL128W, strain TEP1, hits give low values 0.961 | S. cerevisiae deletion strains, locus YNL153C, strain GIM3, hits give low values 0.96 | S. cerevisiae deletion strains, locus YNL183C, strain NPR1, hits give low values 0.959 | S. cerevisiae deletion strains, locus YNL209W, strain ssb2, hits give low values 1.01 | S. cerevisiae deletion strains, locus YNL233W, strain BNI4, hits give low values 0.979 | S. cerevisiae deletion strains, locus YNL248C, strain rpa49, hits give low values 0.978 | S. cerevisiae deletion strains, locus YNL250W, strain rad50, hits give low values 0.981 | S. cerevisiae deletion strains, locus YNL271C, strain bni1, hits give low values 0.988 | S. cerevisiae deletion strains, locus YNL298W, strain CLA4, hits give low values 0.96 | S. cerevisiae deletion strains, locus YNL307C, strain MCK1, hits give low values 0.989 | S. cerevisiae deletion strains, locus YNL322C, strain KRE1 (second series), hits give low values 0.975 | S. cerevisiae deletion strains, locus YNL322C, strain KRE1, hits give low values 0.98 | S. cerevisiae deletion strains, locus YNR049C, strain mso1, hits give low values 1.01 | S. cerevisiae deletion strains, locus YNR052C, strain pop2, hits give low values 0.982 | S. cerevisiae deletion strains, locus YOL006C, strain TOP1, hits give low values 0.942 | S. cerevisiae deletion strains, locus YOL012C, strain htz1 2.19 | S. cerevisiae deletion strains, locus YOL147C, strain pex11, hits give low values 0.992 | S. cerevisiae deletion strains, locus YOR001W, strain rrp6, hits give low values 1.01 | S. cerevisiae deletion strains, locus YOR061W, strain CKA2, hits give low values 0.962 | S. cerevisiae deletion strains, locus YOR069W, strain VPS5, hits give low values 0.987 | S. cerevisiae deletion strains, locus YOR070C, strain gyp1, hits give low values 0.986 | S. cerevisiae deletion strains, locus YOR080W, strain dia2, hits give low values 0.999 | S. cerevisiae deletion strains, locus YOR083W, strain WHI5, hits give low values 0.974 | S. cerevisiae deletion strains, locus YOR106W, strain vam3, hits give low values 0.997 | S. cerevisiae deletion strains, locus YOR136W, strain idh2, hits give low values 0.988 | S. cerevisiae deletion strains, locus YOR144C, strain elg1, hits give low values 0.986 | S. cerevisiae deletion strains, locus YOR184W, strain ser1, hits give low values 0.99 | S. cerevisiae deletion strains, locus YOR231W, strain MKK1, hits give low values 0.998 | S. cerevisiae deletion strains, locus YOR265W, strain rbl2, hits give low values 1.01 | S. cerevisiae deletion strains, locus YOR270C, strain vph1, hits give low values 0.996 | S. cerevisiae deletion strains, locus YOR290C, strain snf2, hits give low values 0.987 | S. cerevisiae deletion strains, locus YOR316C, strain cot1, hits give low values 0.965 | S. cerevisiae deletion strains, locus YPL051W, strain arl3, hits give low values 0.985 | S. cerevisiae deletion strains, locus YPL055C, strain LGE1, hits give low values 0.9 | S. cerevisiae deletion strains, locus YPL078C, strain atp4, hits give low values 0.983 | S. cerevisiae deletion strains, locus YPL106C, strain sse1, hits give low values 0.961 | S. cerevisiae deletion strains, locus YPL240C, strain hsp82, hits give low values 0.985 | S. cerevisiae deletion strains, locus YPL241C, strain CIN2, hits give low values 0.985 | S. cerevisiae deletion strains, locus YPL256C, strain CLN2, hits give low values 1.02 | S. cerevisiae deletion strains, locus YPR119W, strain clb2, hits give low values 0.984 | S. cerevisiae deletion strains, locus YPR141C, strain kar3, hits give low values 0.945 | S. cerevisiae deletion strains, locus YPR163C, strain tif3, hits give low values 0.983 | S. cerevisiae deletion strains, locus YPR167C, strain met16, hits give low values 0.979 | S. cerevisiae deletion strains, strain wtn01, hits give low values 0.992 | S. cerevisiae strains, strain wild type, hits give low values 0.992
